This passage reports Potency results from PubChem BioAssay (NCATS).

A number with no mark means an inactive call. No rule for the calls is given here.
Potency is read from the fitted curve at half-maximal effect.

The subject of this test is HIV-1 nucleocapsid protein NCp7 (binding to TG oligonucleotide). Kind of test: HIV Nucleocapsid (AID 346).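 Also: potency is for inhibitors that block NC binding and lower polarization.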 Particulars: HIV-1 NC / fluorescein-TGTGTGTG probe, fluorescence polarization. A digest of the protocol: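 NCp7 100 nM + fluorescein TG4xF 10 nM; Hepes pH 7.5/250mM NaCl/1uM ZnCl2/0.004% PEG 20000; 1 hr RT; FP, 45 s exposure; oligo-only wells as negative control.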
For `COc1ccc(-n2c(=O)c(-c3cccs3)nc3cncnc32)cc1`, the Potency is more than 20 µM.

As for `O=C(c1cnccn1)N1CCC[C@@]2(CCN(c3ccncc3)C2)C1`, the Potency was more than 20 µM.

As for `CN1CCN(c2ncnc3ccc(-c4ccccc4C(F)(F)F)cc23)CC1`, the Potency is more than 20 µM.

Regarding `O=C(c1csnn1)N1CCC2(CC1)CN(Cc1cc(C(F)(F)F)cc(C(F)(F)F)c1)C2`, the Potency is more than 20 µM.

Turning to `COc1ccc(-c2nc3cnc(N4CCN(C)CC4)nc3n(Cc3cccs3)c2=O)cc1`, the Potency is more than 4 µM.

`COc1ccc(-n2c(=O)c(-c3cc(F)cc(F)c3)nc3cnc(N4CCOCC4)nc32)cc1`: the Potency was more than 20 µM.

Turning to `COc1ccc(CNc2ncncc2-c2c(C)noc2C)c(OC)c1`, the Potency is more than 20 µM.

As for `Cc1noc(C)c1C(=O)N1CCC2(CC1)CCN(c1cccc(-c3ccccc3)c1)CC2`, the Potency is more than 20 µM.

As for `COc1cccc(-c2cncnc2NCc2cccnc2)c1`, the Potency is more than 20 µM.

Consider `Cc1cccc(CNc2cc(-c3cccnc3)ncn2)c1`, for which the Potency is more than 20 µM.

With `COCCn1c(=O)c(-c2cccs2)nc2cnc(Oc3ccccc3)nc21`, the Potency is more than 20 µM.

As to `CCNc1ncc2nc(-c3ccc(OC)cc3)c(=O)n(Cc3cccs3)c2n1`, the Potency was more than 20 µM.

As to `COc1ccc(C(=O)N2CCC3(CC2)CN(C(=O)NC(C)C)C3)cc1`, the Potency was more than 20 µM.

With `CC(C)CN1CC2(CCN(C(=O)c3cnccn3)CC2)C1`, the Potency was more than 20 µM.

Consider `O=c1c(-c2ccc(Cl)cc2)nc2cnc(N3CCOCC3)nc2n1Cc1ccc(F)cc1`, for which the Potency was more than 20 µM.

As to `COc1ccccc1-c1cncnc1NCCN1CCOCC1`, the Potency is more than 20 µM.

Take `CN(C)Cc1ccccc1-c1nc(NC2CCNCC2)c2ccccc2n1`: the Potency was more than 20 µM.

With `COc1ccc(C(=O)N2CCC[C@@]3(CCN(C(=O)Nc4ccccc4)C3)C2)cc1`, the Potency was more than 20 µM.

On to `COc1ccc(CNc2cc(-c3ccccc3CN(C)C)ncn2)c(OC)c1`, for which the Potency is more than 20 µM.

Turning to `N#Cc1cccc(-c2nc3cnc(N4CCOCC4)nc3n(Cc3ccc(F)cc3)c2=O)c1`, the Potency was more than 20 µM.

As for `O=c1c(-c2ccc(Cl)cc2)nc2cnc(N3CCOCC3)nc2n1C1CC1`, the Potency is more than 20 µM.

For the compound `COCC(=O)N1CCC2(CCCN(c3ccc(-c4ccccc4)cc3)C2)CC1`, the Potency is more than 20 µM.

As for `COc1ccc(CNc2nc(-c3ccc(C(=O)N(C)C)cc3)nc3ccccc23)c(OC)c1`, the Potency is more than 20 µM.

With `O=c1c(-c2ccc(F)cc2)nc2cnc(Oc3cccc(Cl)c3)nc2n1C[C@H]1CCCO1`, the Potency was more than 20 µM.

In the case of `FC(F)(F)c1ccccc1-c1cncnc1NCCN1CCOCC1`, the Potency is more than 20 µM.
